# Source: PubChem BioAssay (Tox21)
# Values joined by “and” are separate entries in the source; they are usually repeats but may differ in a detail not shown here. Equal entries are not always repeated. Records with an inconclusive call do not appear. A structure can be active in one record and inactive in another. Active and inactive are the calls of the source. The call rests on the fitted dose curve.
# Experiment: qHTS assay for small molecule agonists of the antioxidant response element (ARE) signaling pathway - cell viability counter screen (AID 743203); further: nearly all actives have a fitted effect of over 55% in size
# Details: ARE-bla HepG2 viability, CellTiter-Glo luminescence, 16 h; series mostly up to 73.3 µM; viability change, negative = cytotoxic: at the top concentration
# Excerpt: National Center for Advancing Translational Sciences [NCATS]
# NIH Chemical Genomics Center [NCGC]
# U.S. Environmental Protection Agency [EPA]
# National Institutes of Environmental Health Sciences [NIEHS]
# National Toxicology Program [NTP]
# U.S. Food and Drug Administration [FDA]
# Oxidative stress has been implicated in the pathogenesis of a variety of diseases ranging from cancer to neurodegeneration. The antioxidant response element (ARE) signaling pathway plays an important role in the amelioration of oxidative stress. The CellSensor ARE-bla HepG2 cell line (Invitrogen) can be used for analyzing the Nrf2/antioxidant response signaling pathway. Nrf2 (NF-E2-related factor 2) and Nrf1 are transcription factors that bind to AREs and activate these genes. The CellSensor ARE-bla Hep G2 cell line contains a beta-lactamase reporter gene under control of the Antioxidant Response Element (ARE) stably integrated into HepG2 cells. The activation of the report gene under culture conditions can be detected by fluorescence intensity. This cell line has been used to screen the Tox21 10K compound library to identify agonists that induce oxidative stress. The cytotoxicity of the Tox21 compound library against the ARE-bla cell line was tested in parallel by measuring the cell viability using CellTiter-Glo assay (Promega, Madison, WI) in the same wells.
# Tox21 Assay Protocol Summary:
# ARE-bla HepG2 cells were dispensed at 2,000 cells/5 ul/well in 1536-well white wall/solid bottom plates using a Multidrop Combi (ThermoFisher Scientific, Waltham, MA) dispenser. After the assay plates were incubated at 37C/5% CO2 for 5 hrs, 23 nL of compounds dissolved in DMSO, positive controls or DMSO only was transferred to the assay plate by a pintool work station (Kalypsys, San Diego, CA). The plates were incubated at 37C/5% CO2 for 16 hrs, followed by addition of 4 ul/well of CellTiter-Glo reagent into the assay plates using a Flying Reagent Dispenser (Aurora Discovery, San Diego, CA). After 30 min incubation at room temperature, the luminescence intensity in the assay plates was measured using a ViewLux (PerkinElmer, Shelton, CT) plate reader.
# On the % scale 0 is the no-effect control and ±100 the full control effect; potency means the concentration at half of the fitted maximal effect.
SMILES,Potency,"viability change, negative = cytotoxic"
Nc1nc2ccccc2[nH]1,inactive,
CCN1CCCC1CNC(=O)c1cc(S(=O)(=O)CC)c(N)cc1OC (stereo not given),,2.9% (inactive)
N[C@@H]1CONC1=O,,4.61% (inactive)
c1cnc2cc3c(cc2n1)C1CNCC3C1,,0.615% (inactive)
C=CC(=O)OCCCCCCCC,,-5.81% (inactive)
O=C(O)CP(=O)(O)O,,13.1% (inactive)
CCOc1ccccc1C(N)=O,inactive,
CN1C(=O)c2ccc([N+](=O)[O-])cc2C1=O,,1.29% (inactive)
CC(=O)CC(=O)Nc1ccc2[nH]c(=O)[nH]c2c1,,-21.2% (inactive)
C#CC(C)(CC)OC(=O)c1ccccc1C(=O)O (stereo not given),,7.21% (inactive)
CCCCOCCOC(=O)c1ccccc1C(=O)OCCOCCCC,inactive,
O=C1OC2(c3ccc(O)cc3Oc3cc(O)ccc32)c2ccccc21,inactive,
COc1ccc(COC(C)=O)cc1,inactive,
CC(=O)Nc1ccc(C(=O)CCl)cc1,inactive and 19.3 µM (active),
CC1=CC(=O)c2ccccc2C1=O,24.3 µM (active) and 29.8 µM (active),
CCc1ccc(C(c2ccc(CC)cc2)C(Cl)Cl)cc1,inactive,
CCCCCCCCCCCCCC[P+](CCCC)(CCCC)CCCC,15.3 µM (active) and 10.9 µM (active),
CCCCC(CC)COC(=O)CC(C(=O)OCC(CC)CCCC)S(=O)(=O)O (stereo not given),58.8 µM (active) and 54.5 µM (active),
CCCC(=O)c1ccccc1,,-5.81% (inactive)
CC(=O)C1=C(C)[C@@H]2C[C@@]3(C1)[C@H](C)CC[C@H]3C2(C)C,inactive,

SMILES,Potency,"viability change, negative = cytotoxic"
CCC(C)(C)C(=O)O[C@H]1C[C@@H](C)C=C2C=C[C@H](C)[C@H](CC[C@@H]3C[C@@H](O)CC(=O)O3)[C@H]21,inactive,
CCCCCCCCCCCC[N+](C)(C)C,inactive and 48.6 µM (active) and 61.1 µM (active),
C/C=C/c1ccc(OCC)c(O)c1,,6.96% (inactive)
C=C(C)C(=O)O,inactive,
NC(Cc1ccc(Cl)cc1)C(=O)O (stereo not given),,0.376% [at 0.756 µM] (inactive)
CC(=O)O[C@]1(C(C)=O)CC[C@H]2[C@@H]3C[C@H](C)C4=CC(=O)CC[C@]4(C)[C@H]3CC[C@@]21C,inactive,
NCCO,inactive,
Oc1ccc(Cl)cc1Cc1cc(Cl)ccc1O,27.8 µM (active) and 54.5 µM (active),
O=C(Oc1ccccc1)c1ccccc1O,inactive,
CN(C)c1ccc(C(=C2C=CC(=[N+](C)C)C=C2)c2ccccc2)cc1,545 nM (active) and 2.98 µM (active),
Cc1c(O)cccc1C(=O)N[C@@H](CSc1ccccc1)[C@H](O)CN1C[C@H]2CCCC[C@H]2C[C@H]1C(=O)NC(C)(C)C,15 µM (active) and 26.6 µM (active),
c1ccc2c(c1)CCCC2C1=NCCN1 (stereo not given),,1.7% (inactive)
c1ccc2c(c1)-c1cccc3c1c-2cc1ccccc13,inactive,
C=CC(=O)OCCCCCCOC(=O)C=C,inactive,
COC(=O)c1cccc(C(=O)OC)c1,inactive,
Cc1cccc(O)c1C,inactive,
CCCN[C@H]1CCc2nc(N)sc2C1,inactive,
c1cc(C(c2ccc(OCC3CO3)cc2)C(c2ccc(OCC3CO3)cc2)c2ccc(OCC3CO3)cc2)ccc1OCC1CO1 (stereo not given),inactive,
c1ccc2cc3c(ccc4ccccc43)cc2c1,,7.3% (inactive)
Nc1cc(S(=O)(=O)O)cc2cc(S(=O)(=O)O)cc(O)c12,inactive,
